This note sets out measurements from PubChem BioAssay AID493169 (National Center for Advancing Translational Sciences (NCATS), 2011).

Inconclusive results are not listed. Entries that show only a call come without a potency. Active and inactive are the calls of the source. Calls come from the whole dose curve; as a rule, active = well fitted inhibition curve with a large enough effect; inconclusive = small, poorly fitted or top-dose-only effect; inactive = flat fitted curve, though single readings scatter.
Potency is the fitted concentration of half-maximal effect.

This experiment in a line: CHOP2 Reporter Counterscreen Assay for Inhibitors of Ubiquitin-specific Protease USP2a.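 Note: activated enterokinase alone at 50 pM in a cell-free format rather than USP2a or CHOP2; nearly all actives have a fitted effect of over 55% in size.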 The following applies: purified enterokinase, fluorogenic substrate, 485/531 nm; series mostly up to 38.3 µM. The method, boiled down: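 Cell-free counterscreen with pre-activated enterokinase alone (50 pM final) in 20mM Tris-HCl pH 8.0, 2mM CaCl2, 2mM beta-mercaptoethanol, 0.05% CHAPS; compound preincubation 30 min RT, reporter substrate 25nM final, fluorescence read after 10 min (Ex 485/Em 531).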
Consider `C#CCOCCOCCOCCNc1nc(N2CCN(C(=O)CCCCCCCCCCNC(=O)Cn3cc(CCCCCN)nn3)CC2)nc(N2CCN(C(=O)CCCCCCCCCCNC(=O)[C@H](CO)n3cc(CCCCCN)nn3)CC2)n1`, for which the Potency is 11.2 µM (active).

For the compound `COc1ccc(S(=O)(=O)N2CCCC2C(=O)NCc2cccs2)cc1` (stereo not given), the Potency result was “inactive”.

As to `COc1cccc(N2CCN(C(=O)CN(C)S(=O)(=O)c3ccc4c(c3)CCC(=O)N4)CC2)c1`, the Potency result was “inactive”.

As to `O=C(Nc1cccc(S(=O)(=O)N2CCCC2)c1)c1cncc(Br)c1`, the Potency entry is “inactive”.

As for `c1coc(CNC2CCCCCCC2)c1`, the Potency entry was “inactive”.

For the compound `Cc1ccc(C(C(=O)NC2CCCC2)N2CCc3ccccc32)cc1` (stereo not given), the Potency result is “inactive”.

Take `O=C1/C(=C/C=C/c2ccco2)SC(=S)N1c1ccc(O)cc1`: the Potency was 2.82 µM (active).

As for `CCC(CO)Oc1cc(NCc2cccc(C)c2)c2ncn(C(C)C)c2c1` (stereo not given), the Potency result is “inactive”.

For `CC(C)C(=O)N=c1sc2cc(F)cc(F)c2n1C`, the Potency entry is “inactive”.

In the case of `CCc1nnc(NC(=O)CSc2nccn2-c2cccc(C)c2)s1`, the Potency result is “inactive”.

Take `O=C(Nc1cccc(S(=O)(=O)NC2=NCCC2)c1)c1cc(-c2ccco2)nc2ccccc12`: the Potency is 1.78 µM (active).

For the compound `CCOC(=O)Nc1nnc(CCc2ccccc2)s1`, the Potency result is “inactive”.

Turning to `Cc1nc(NC(C)C)c2cnn(CCc3ccccc3)c2n1`, the Potency entry is “inactive”.

Take `COc1ccc(/C=C2\SC(=S)N(NS(=O)(=O)c3ccc(C)cc3)C2=O)c(OC)c1`: the Potency result is “inactive”.

As for `CC(C)c1ccc(CCNC(=O)c2ccc([N+](=O)[O-])cc2)cc1`, the Potency entry is “inactive”.

Take `CC1(C)CC(=O)C=C(NCc2cccs2)C1`: the Potency entry is “inactive”.

As to `CC(C)OCCCNC(=O)CN1C(=O)CC(C)(C)S(=O)(=O)c2ccccc21`, the Potency entry was “inactive”.

Regarding `Cc1nn(C)cc1CNC(=O)c1ccc(Br)o1`, the Potency entry is “inactive”.

On to `CCCCCCCCCCOC(=O)Cn1c(COc2ccc(OC)cc2)[n+](C)c2ccccc21`, for which the Potency was 10 µM (active).

As to `Cc1cccc(N2CCN(C(=O)CCc3nc4ccccc4[nH]3)CC2C)c1` (stereo not given), the Potency entry is “inactive”.

`COC(=O)N/N=C\c1cc(Br)ccc1OCc1ccccc1`: the Potency entry was “inactive”.

Turning to `O=C(Nc1nnc(-c2ccco2)s1)C1CCCCC1`, the Potency entry was “inactive”.

As for `O=C(NCc1ccccc1)C1CCC1`, the Potency result is “inactive”.

With `Nc1ccccc1S(=O)(=O)NC1=NCCCCC1`, the Potency entry is “inactive”.

Consider `CC(=O)Nc1ccc(NC(=O)[C@@H](NC(=O)c2cccc(C)c2)C(C)C)cc1`, for which the Potency result is “inactive”.

In the case of `Cc1ccc(-c2ccc(CCC(=O)O)n2NC(=O)c2cccs2)cc1`, the Potency entry was “inactive”.

Regarding `Cc1ccc(C(=O)NCCNS(=O)(=O)c2ccccc2)cc1`, the Potency result is “inactive”.

In the case of `O=C(COC(=O)c1ccc(NS(=O)(=O)c2cccs2)cc1)Nc1nc2c(F)c(F)c(F)cc2s1`, the Potency was 10 µM (active).

With `CCOc1ccc2[nH]c(=O)c(CN(CCc3ccccc3)C(=O)c3cnccn3)cc2c1`, the Potency entry was “inactive”.

As for `CN1CCN(Cc2c(O)ccc3c(=O)c(Oc4ccccc4Cl)c(C(F)(F)F)oc23)CC1`, the Potency entry is “inactive”.

Regarding `CCN(C[C@H]1N[C@@](CC)(C(=O)OC)[C@H]2C(=O)N(Cc3ccccc3)C(=O)[C@@H]12)C(=O)Nc1ccc(C)cc1`, the Potency result was “inactive”.

Turning to `CC12CN3CC(C)(CN(C1)C3c1ccc(Cl)cc1Cl)C2O` (stereo not given), the Potency entry is “inactive”.

As for `Cc1nc2n(n1)CC(O)CS2` (stereo not given), the Potency entry was “inactive”.

As to `CCCCCCCCCS(=O)(=O)N/N=C/c1cccc([N+](=O)[O-])c1`, the Potency entry was “inactive”.

Turning to `Cn1c(C(=O)NCCCN2CCN(c3ccccc3F)CC2)cc2c(=O)n(C)c3ccccc3c21`, the Potency result is “inactive”.

As to `O=C(c1ccccc1)N1CCN(C(=O)N2CCCCC2)CC1`, the Potency result was “inactive”.

Take `Cn1ccc(=Nc2ccc(NC(=O)c3ccc(N=c4ccn(C)c5ccc([N+](=O)[O-])cc45)cc3)cc2)cc1`: the Potency result is “inactive”.

As to `Cn1nc(CC(=O)NCc2ccc(F)cc2)c2ccccc2c1=O`, the Potency result is “inactive”.

Regarding `CCOc1ccc2[nH]c(=O)c(CN(Cc3cccs3)Cc3nnnn3C(C)(C)CC)cc2c1`, the Potency entry was “inactive”.

For `CCC(C)NC(=O)C1CN(S(=O)(=O)c2ccccc2)CCN1S(=O)(=O)c1ccccc1` (stereo not given), the Potency entry was “inactive”.
